Most compounds without a hit are left out; they make up all but 5.9% or so of the library.
KB-3-1 tox: KB-3-1 parental cell cytotoxicity; actives 1.4% (n = 400,000); KB-3-1 viability, CellTiter-Glo ATP luminescence, 72 h; Potency, µM (highest dose often 46.1 µM), hits mostly cytotoxic; further: on the % scale 0 is the no-effect control and ±100 the full control effect; nearly all actives have a fitted effect of over 60% in size
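Cytotoxicity in the drug-sensitive parental line KB-3-1 was scored as loss of CellTiter-Glo luminescence following 72 h incubation with compound. Values come from curve fitting of normalized concentration-response data.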
ATXN viability: cell viability loss in ATXN counter-screen; S2 cells (HEK-293 line with an ATXN2-luciferase reporter) viability, CellTiter-Fluor protease fluorescence, 24 h; Potency, µM (series often up to 56.7 µM), most hits filed as cytotoxic; AID 651635; actives 0.49% (n = 400,000); further: nearly all actives have a fitted effect of over 40% in size
ATXN2 expr inh: reduces ATXN2 reporter expression in HEK-293 cells | Potency, µM (titrated, usually from 57 µM), without a hit: at the top dose activity change, negative = inhibition, usual class: inhibitors | AID 1745845 | HEK-293 ATXN2-luciferase reporter, luminescence, 24 h | actives 0.72% (n = 360,000); further: on the % scale 0 is the no-effect control and ±100 the full control effect; nearly all actives have a fitted effect of over 55% in size
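ATXN2-luciferase reporter cells (luciferase flanked by upstream and downstream ATXN2 gene portions) were treated 24 h at 37 °C with compounds at up to 57 uM. SteadyGlo luminescence gave expression; GF-AFC fluorescence gave viability.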
HepG2 viability: kills HepG2 cells in TGF-b inhibitor counter-screen | HepG2 CAGA-GFP viability, ATP luminescence, 18 h | Potency, µM (series often up to 46.1 µM), for inactives: top-dose activity change, negative = cytotoxicity, hits mostly cytotoxic | actives 0.76% (n = 410,000) | AID 588856
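HepG2 CAGA-GFP cells (1000/well, DMEM with 1% FBS) received compound, then TGF-beta at 500 pg/mL final, and were incubated 18 hours at 37 degrees C. Viability was read by CellTiter-Glo luminescence. Media-only wells were set as complete cell-killing and DMSO as no toxicity.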
KB-V1 cytotox: kills drug-selected multidrug resistant KB-V1 cells; actives 3.4% (n = 400,000); KB-V1 MDR cells viability, CellTiter-Glo, 72 h; Potency, µM (titrated, usually from 46.1 µM), most hits filed as cytotoxic; further: on the % scale 0 is the no-effect control and ±100 the full control effect; nearly all actives have a fitted effect of over 60% in size
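Compound-treated KB-V1 multidrug-resistant cells, 72 h, 37 degrees C; viability by CellTiter-Glo. Fitted qHTS curves give the values.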
TGFb inhibitor: blocks TGF-b signaling; HepG2 CAGA-GFP TGF-b/SMAD3 reporter, GFP fluorescence, 18 h; TGF-beta stimulated, 500 pg/mL final; Potency, µM (titrated, usually from 46.1 µM), for inactives: at the highest dose activity, negative = inhibition, usual class: inhibitors; actives 1.2% (n = 410,000); AID 588855; further: on the % scale 0 is the no-effect control and ±100 the full control effect; nearly all actives have a fitted effect of over 65% in size
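Read-out: total well GFP (ex488/em500-530) summed from mean per-cell fluorescence. Cells: HEPG2 CAGA-GFP, 1% FBS DMEM, 18 h at 37 degrees C with 500 pg/mL final TGF-beta. Unstimulated wells served as the full-inhibition control; stimulated DMSO wells = 0%.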
An asterisk follows results filed as active; i = inactive; u = inconclusive; x = no result shown. The call rests on the fitted dose curve; in most records, active means well fitted curve in the direction sought with a large enough effect; inconclusive means small, poorly fitted or top-dose-only effect, or another doubt; inactive means no such curve, though single readings can be large; an effect the other way counts as inactive or inconclusive. Potency means the concentration at half of the fitted maximal effect.

SMILES	KB-3-1 tox	ATXN viability	ATXN2 expr inh	HepG2 viability	KB-V1 cytotox	TGFb inhibitor
O=C(Nc1ccccc1NC(=O)NC1CCCCC1)NC1CCCCC1	u	u	20µM*	-10.9%	i	-18.4%
c1ccc2c(Nc3nnc(-c4ccncc4)s3)cccc2c1	i	i	62.4%	-30.0%	14.6µM*	14.7%
COc1cc(CN(C)c2ncnc3sccc23)ccc1OC(F)F	u	i	-5.0%	-3.0%	8.2µM*	4.5%
O=C(CCn1c(=O)c2sccc2n(CC(=O)Nc2ccccc2)c1=O)NCc1ccccc1Cl	i	u	-16.8%	-25.4%	i	1.2%
COC1=C(C)C(=O)C2=C(C1=O)C1C3CC4=C(C(=O)C(OC)=C(C)C4=O)C(CNC(=O)C(C)=O)N3C(C#N)C(C2)N1C (stereo not given)	0.103µM*	0.15µM*	u	7.08µM*	2.31µM*	0.141µM*
CCCc1nc2ccc(C)cn2c1Cc1ccccc1OC	i	x	u	-41.0%	u	u
CCOC(=O)/C(=N\Nc1cccc(C(F)(F)F)c1)N(CCOC)CCOC	i	i	-4.6%	10.1%	23.1µM*	-6.5%
Cc1ccc(Sc2c(C)nn(C(=O)c3ccc(Br)cc3)c2C)cc1	i	i	13.2%	-27.0%	i	-13.9%
CCOc1ccc(NS(=O)(=O)c2ccc(OCC)c3ncccc23)cc1	u	i	-6.3%	-29.1%	13µM*	-7.4%
CCN(C(=O)C1CCN(S(=O)(=O)c2c(C)noc2/C=C/c2ccc(C)cc2)CC1)c1cccc(C)c1	i	i	7.8%	-28.3%	i	-20.6%
Nc1ncnc2c1cnn2-c1ccccc1	i	i	29.5%	-1.5%	u	-5.8%
O=C(NCc1ccccc1Cl)c1cccc(OC2CCN(C(=O)C3CC3)CC2)c1	u	i	-2.7%	-17.5%	6.51µM*	2.0%
CCN1CCN(c2cc(C)c3cc(NC(=O)c4cc(OC)c(OC)c(OC)c4)ccc3n2)CC1	i	u	0.4%	-56.3%	i	-8.4%
CCCn1nc(C(=O)Nc2nc(-c3ccccn3)cs2)c2ccccc2c1=O	u	i	22.4µM*	-47.7%	i	u
O=C(c1ccc2c(c1)OCCO2)C1CCN(C(=O)c2ccc(F)cc2)CC1	u	i	-22.4%	-24.0%	i	11.3%
CN(Cc1ccco1)Cc1cc(-c2ccnc3cc(Cl)ccc23)ccc1O	x	i	x	x	x	x
COc1cc(=O)n2c(c1C(=O)NCc1ccco1)CCN(Cc1ccc3ccccc3c1)CC2	x	i	x	x	x	x
COc1cccc(N2CCN(C(=O)c3cc4c(=O)n(Cc5cccs5)ccc4nc3C)CC2)c1	i	i	-30.1%	-4.5%	i	-20.1%
CCCSc1ncc(Cl)c(C(=O)NCc2ccc(C)cc2)n1	x	x	x	-7.1%	x	x
CCNC(=S)Nc1cc(C)ccn1	i	i	7.0%	1µM*	i	-14.2%
Cc1cccc(OCC(=O)Nc2ccc(OCc3cc(=O)n4cc(C)ccc4n3)cc2)c1	i	x	x	-0.9%	u	14.1%
CC(C)c1ccc(NC(=O)c2cnc3sc(N4CCCC4)nn3c2=O)cc1	x	x	x	9.6%	x	-13.5%
Cc1ccc2c(c1)C(=O)C(=O)N2Cc1ccc(OC(C)C)cc1	u	u	u	-47.7%	u	10µM*
O=[N+]([O-])c1ccc(/C=C/c2ccnc3ccccc23)cc1	u	x	x	-8.3%	i	-16.2%
CCN(C(=O)CSc1nc2scc(-c3ccccc3)c2c(=O)n1C)C1CCS(=O)(=O)C1 (stereo not given)	i	i	8.4%	1.7%	i	1.5%
CCN(Cc1ccccc1)C(c1cccc(C#N)c1)c1nnnn1C(C)(C)C (stereo not given)	i	i	-21.0%	-45.1%	13µM*	-23.3%
COc1ccc(-c2cccc3c2OC(CNC(=O)c2ccc4c(c2)OCO4)C3)nn1 (stereo not given)	x	i	x	x	x	x
